# High-throughput results: PubChem, National Center for Advancing Translational Sciences (NCATS)
# GCN5L2 inh: qHTS Assay for Inhibitors of GCN5L2; Histone acetyltransferase KAT2A (Homo sapiens), Q92830; GCN5L2 HAT assay, ThioGlo1 CoA-SH fluorescence; Potency, µM (titrated, usually from 58.9 µM), inactives show at the top dose activity change, negative = inhibition, actives largely listed as inhibitors; 390,000 compounds, 0.21% hits; AID 504327, 2011
#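 Preincubate 20nM GCN5L2 with compound 15 min, RT → add 50uM ThioGlo1 + 75uM H3(1-25) + 70uM acetyl-CoA → read fluorescence 0 and 20 min. Primary qHTS; fluorescent artifacts likely.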
# VDR inh: Inhibitors of the vitamin D receptor (VDR): qHTS; Vitamin D3 receptor (Homo sapiens), P11473; VDR-SRC2-3 peptide fluorescence polarization, 2 h; Potency, µM, without a hit: max response, negative = inhibition, hits mostly inhibitors; 400,000 compounds, 0.93% hits
#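 The screen uses fluorescence polarization to detect compounds that interfere with recruitment of the SRC2-3 coactivator peptide to VDR; plates are read after 2 h at room temperature.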
# DT40 TDP1 CPT: qHTS for Inhibitors of human tyrosyl-DNA phosphodiesterase 1 (TDP1): qHTS in cells in presence of CPT; chicken DT40 Tdp1-/-;hTDP1 cells + 20 nM CPT, ATP luminescence, 48 h; Potency, µM (highest dose often 46.2 µM), inactives show top-dose activity change, negative = growth inhibition, most hits filed as inhibitors; 420,000 compounds, 12% hits; further: nearly all actives have a fitted effect of over 55% in size
#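 Chicken DT40 Tdp1-/- cells stably complemented with human TDP1 were seeded at 400 cells/well in medium containing 20 nM camptothecin, exposed to pin-transferred compounds, and grown at 37 °C for at least 48 hr. Viability was read as ATP luminescence.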
# TDP1 cell noCPT: qHTS for Inhibitors of human tyrosyl-DNA phosphodiesterase 1 (TDP1): qHTS in cells in absence of CPT. Potency, µM (series often up to 46.2 µM), for inactives: at the top dose activity change, negative = growth inhibition, actives largely listed as inhibitors. DT40 Tdp1-/- hTDP1 cells, no CPT, ATP luminescence, 48 h. 420,000 compounds, 15% hits; further: nearly all actives have a fitted effect of over 55% in size
#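 DT40 Tdp1-/-;hTDP1 cells, no CPT (DMSO vehicle only), 400 cells/well; compounds pin-transferred; ≥48 hr, 37 °C; CellTiter-Glo 30 min RT dark, luminescence read.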
# TDP1 inh: qHTS Assay for Inhibitors of Tyrosyl-DNA Phosphodiesterase (TDP1) | recombinant TDP1, AlphaScreen DNA substrate cleavage | Potency, µM (titrated, usually from 130 µM), inactives show at the highest dose activity change, negative = inhibition, usual class: inhibitors | 350,000 compounds, 0.28% hits | AID 485290, 2010; further: nearly all actives have a fitted effect of over 40% in size
# Target sequence (Q9NUW8 whole entry, looked up): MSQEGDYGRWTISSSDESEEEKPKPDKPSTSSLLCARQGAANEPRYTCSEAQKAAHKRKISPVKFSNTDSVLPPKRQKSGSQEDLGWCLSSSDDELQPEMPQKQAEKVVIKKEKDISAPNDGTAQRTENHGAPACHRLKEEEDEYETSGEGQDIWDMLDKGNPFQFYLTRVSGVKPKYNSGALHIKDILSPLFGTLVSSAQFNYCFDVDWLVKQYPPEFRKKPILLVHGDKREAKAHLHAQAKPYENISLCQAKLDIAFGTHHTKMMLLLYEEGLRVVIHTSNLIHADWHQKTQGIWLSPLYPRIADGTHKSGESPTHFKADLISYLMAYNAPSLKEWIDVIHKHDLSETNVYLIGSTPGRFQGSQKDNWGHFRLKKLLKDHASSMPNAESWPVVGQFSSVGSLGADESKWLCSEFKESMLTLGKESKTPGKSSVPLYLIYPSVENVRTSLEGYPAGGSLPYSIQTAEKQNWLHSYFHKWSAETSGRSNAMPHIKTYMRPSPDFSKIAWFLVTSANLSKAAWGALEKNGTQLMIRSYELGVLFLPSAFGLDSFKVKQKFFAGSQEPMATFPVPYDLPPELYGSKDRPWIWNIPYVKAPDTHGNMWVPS
#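 AlphaScreen read-out: signal falls as enzyme removes the 3' tyrosine-FITC from a 5'-biotinylated DNA oligo (15 nM, 5 min, RT). Enzyme was E. coli-made recombinant Tdp1 at 1 nM, exposed to compound for 15 min beforehand; beads 10 ug/ml, 10 min.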
# PLK1 PBD block: qHTS for Inhibitors of PLK1-PDB (polo-like kinase 1 - polo-box domain): Primary Screen; Serine/threonine-protein kinase PLK1 (Homo sapiens), P53350; Plk1 PBD binding of FITC phosphopeptide, fluorescence polarization; Potency, µM, inactives show max response, negative = inhibition, most hits filed as inhibitors; 360,000 compounds, 2.8% hits; AID 720504, 2013; further: series mostly up to about 57 µM; nearly all actives have a fitted effect of over 65% in size
# TbPYK confirm: qHTS of Trypanosoma Brucei Inhibitors: Confirmatory Assay for Cherry-picked Compounds; recombinant TbPYK, Kinase-Glo ATP luminescence; 890 compounds, 67% hits; Potency, µM (top dose mostly 76.9 µM), inactives show at the highest dose activity change, negative = inhibition, hits mostly inhibitors; AID 720569, 2013; shares compounds with PLK1 PBD block; further: nearly all actives have a fitted effect of over 70% in size
# TbPYK orthogonal: qHTS of Trypanosoma Brucei Inhibitors: Orthogonal Assay for Cherry-picked Compounds; 890 compounds, 62% hits; Potency, µM (top dose mostly 76.9 µM), without a hit: top-dose activity change, negative = inhibition, actives largely listed as inhibitors; shares compounds with PLK1 PBD block; recombinant TbPYK, ADP-Glo luminescence, 60 min; further: nearly all actives have a fitted effect of over 75% in size
# * = called active by the depositor; ? = inconclusive; · = no result given. This is a sample that favours compounds with a hit; in the whole collection about 18% have one here. The call rests on the fitted dose curve; in most records, active means well fitted curve in the direction sought with a large enough effect; inconclusive means small, poorly fitted or top-dose-only effect, or another doubt; inactive means no such curve, though single readings can be large; an effect the other way counts as inactive or inconclusive. On the % scale 0 is the no-effect control and ±100 the full control effect; potency means the concentration at half of the fitted maximal effect.
SMILES,GCN5L2 inh,VDR inh,DT40 TDP1 CPT,TDP1 cell noCPT,TDP1 inh,PLK1 PBD block,TbPYK confirm,TbPYK orthogonal
Nc1ccccc1OC1=NS(=O)(=O)c2ccccc21,·,·,·,·,2%,·,·,·
Cc1cc2c(cc1S(=O)(=O)Nc1cccc(C)c1C)n(C)c(=O)c(=O)n2C,-11%,-19%,?,-9%,·,2%,·,·
CC1Sc2ccc(C(=O)O)cc2NC1=O (stereo unspecified),-3%,-2%,-8%,-5%,-7%,-7%,·,·
Cc1cc(C)c2ccccc2n1,·,·,-2%,1%,·,·,·,·
COc1ccc(S(=O)NC2CCCCC2)c(OC)c1C (stereo unspecified),1%,1%,0%,-6%,8%,-19%,22µM*,20µM*
CC(NC(=O)c1ccccc1)C(=O)NNC(=O)c1ccccc1Cl (stereo unspecified),-1%,-7%,-2%,4%,0%,-4%,·,·
O=C(CCN1CCc2ccccc2C(c2ccccc2)C1)c1ccc2c(c1)OCCO2 (stereo unspecified),-12%,?,3.3µM*,3.3µM*,10%,3µM*,?,?
CC1(C)C2CCC(C2)C1(C)NC(=O)CNCC1CCCCC1 (stereo unspecified),2%,17%,0%,?,-8%,-5%,·,·
COc1ccc(OC)c(NC2c3ccccc3C(=O)N2Cc2ccc3c(c2)OCO3)c1 (stereo unspecified),0%,1%,?,?,8%,-7%,?,35µM*
N/C(=N/OC(=O)c1ccccc1Cl)c1nonc1N,-8%,-5%,?,-10%,2%,-4%,25µM*,6%
CC(=O)Nc1ccc(OCc2cccc(C3Nc4ccccc4C(=O)N3Cc3ccco3)c2)cc1 (stereo unspecified),·,·,·,·,0%,·,·,·
COc1ccccc1N1C(=NC(=O)COc2ccccc2)SC2CS(=O)(=O)CC21 (stereo unspecified),-14%,7%,1%,-1%,2%,0%,·,·
COc1ccc(NC(=O)CN(C)Cc2c(F)cccc2Cl)cc1S(=O)(=O)N1CCCCC1,-11%,-11%,7%,2%,-3%,-6%,·,·
C=CCN1CCN(C(c2ccccc2)c2nnnn2CCC(C)C)CC1 (stereo unspecified),0%,?,6.5µM*,6.5µM*,12%,2.7µM*,4%,-4%
CC(OC(=O)C1=Cc2ccccc2OC1)C(=O)NCC1CCCO1 (stereo unspecified),·,?,?,-15%,·,12µM*,-7%,-7%
Nc1sc2c(c1C(=O)NC1CCS(=O)(=O)C1)CCCC2 (stereo unspecified),-11%,?,2%,1%,2%,27µM*,14µM*,16µM*
O=C1N/C(=C/c2ccc(N3CCOCC3)o2)C(=O)N1c1ccccc1,-5%,45µM*,12µM*,9.2µM*,-2%,49%,?,16µM*
COC(=O)c1sccc1NC(=O)Nc1ccc(F)cc1,-11%,40%,-10%,-1%,3%,4%,?,-4%
Cc1nonc1C(=O)N/N=C/c1ccc(O)c(O)c1,-3%,-10%,?,?,-2%,0%,?,4%
COc1ccccc1OCCSc1nc2ccccc2c(=O)[nH]1,2%,-13%,?,?,0%,0%,·,·
CS(=O)(=O)N1CCN(c2ccc([N+](=O)[O-])cc2C(F)(F)F)CC1,-5%,?,?,?,6%,-16%,?,?
O=C(c1ccccc1)c1cc(Cl)ccc1N1C(=O)C=CC1=O,?,25µM*,2.3µM*,1.2µM*,6%,3µM*,5µM*,10µM*
CC1CN2C(c3ccc([N+](=O)[O-])cc3)=CSC2=N1 (stereo unspecified),-9%,?,5%,-7%,·,?,6.3µM*,13µM*
COc1ccccc1CNC(=O)c1ccc2nc(CCc3ccccc3)oc2c1,-6%,1%,?,-26%,-1%,·,·,·
COc1ccc(NC(=O)c2ccco2)cc1NC(=O)c1ccco1,-2%,1%,-20%,-8%,-1%,0%,·,·
S=C1SCN(Cc2ccccc2)CN1Cc1ccco1,·,·,?,?,·,12µM*,?,?
CC(C)(C)OC(=O)N1O[C@H]2CC1[C@@H]1[C@@H]2N=NN1CCc1ccncc1,1%,-18%,-16%,-18%,·,-5%,7.9µM*,14µM*
O=C1NC(c2cccs2)Nc2sc3c(c21)CCCC3 (stereo unspecified),-25%,0%,4.1µM*,3.3µM*,-14%,?,-18%,-20%
CCOC1=CC2=C(C(=O)C(Cl)=CC2=O)[C@@H]2CN(S(=O)(=O)c3ccc(C)cc3)[C@@H](c3ccccc3)[C@H]12,·,·,1.2µM*,1.8µM*,·,6.7µM*,1.4µM*,2µM*
